From PubChem BioAssay AID434989 (The Scripps Research Institute Molecular Screening Center, 2010)
The whole screen tested about 330,000 compounds, of which about 1,400 (0.42%) were called active. This is one part of a sample in which actives are shown more often than they occur. Unmarked numbers belong to inactive results.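 How the source made its calls: active means inhibition above its plate's threshold, mean inhibition of all tested compounds on the plate plus 3 SD (cut at about 37% in these data); inactive means the rest.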

These molecules were tested against Orexin/Hypocretin receptor type 1 (Homo sapiens) (UniProt O43613) (assay: OX1R (HCRTR1) antagonists, primary screen, fluorescence, CHO/OX1R cells, Fluo-8 calcium, orexin A (AID 434989;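 further: 0% = orexin A challenge wells and 100% = SB-334867-A antagonist wells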)). Conditions: Fluo-8 calcium fluorescence, at 5 µM, active compounds read high.
Chain of Orexin/Hypocretin receptor type 1 (Homo sapiens) (O43613 whole entry, looked up): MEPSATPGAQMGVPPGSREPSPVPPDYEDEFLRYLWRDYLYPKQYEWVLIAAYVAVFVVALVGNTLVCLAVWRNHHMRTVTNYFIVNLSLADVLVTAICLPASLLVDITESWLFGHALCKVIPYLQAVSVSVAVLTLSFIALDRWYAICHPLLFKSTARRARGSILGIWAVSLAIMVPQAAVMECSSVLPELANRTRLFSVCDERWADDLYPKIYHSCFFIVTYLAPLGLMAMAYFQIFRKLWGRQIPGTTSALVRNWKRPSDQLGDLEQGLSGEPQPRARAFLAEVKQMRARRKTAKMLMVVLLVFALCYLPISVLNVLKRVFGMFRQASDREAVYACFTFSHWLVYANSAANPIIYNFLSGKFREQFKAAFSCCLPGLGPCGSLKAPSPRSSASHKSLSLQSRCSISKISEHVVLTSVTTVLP

| Compound | inhibition |
| --- | --- |
| COc1cc2nc(N3CCN(C(=O)[C@@H]4CCCO4)CC3)nc(N)c2cc1OC | 2.61% |
| O=C(N/N=C/c1c(O)n(C2CC2)c(=S)[nH]c1=O)c1ccccc1 | -22.4% |
| Cc1ccc(CN2CCCC(C(=O)c3ccc4c(c3)OCO4)C2)cc1C (stereo not given) | -21.1% |
| Cc1ccc(C(C)C)c(OCC(=O)N2CCN(CC(=O)N3CCOCC3)CC2)c1 | 4.64% |
| CC(C(=O)Nc1ccc(Cl)cc1Cl)N1CC=C(c2ccccc2)CC1 (stereo not given) | 50% (active) |
| CN1CCN(C(=S)SCC(=O)Nc2ccc(Cl)cc2C(=O)c2ccccc2)CC1 | -28.1% |
| Nc1ccc([N+](=O)[O-])cc1 | -2.36% |
| O=C1C2(Cl)C3(Cl)C4(Cl)C(Cl)(Cl)C5(Cl)C3(Cl)C1(Cl)C5(Cl)C24Cl (stereo not given) | 72.3% (active) |
| Cc1ccc(Cn2nnnc2CN2CCC(n3nnc4ccccc43)CC2)cc1 | -21.8% |
| CC1=C(C(=O)Nc2ccccc2)SCCO1 | -6.61% |
